Consider 14 molecules from PubChem BioAssay (NCI).

The panel holds about 83,000 compounds, 20% with a hit somewhere; the sample as a whole holds those more often.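 Method: cells in 96-well plates; compound added at one concentration; 48 h incubation; percent growth measured; values under 10 scored active.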 Unmarked numbers belong to inactive results. The source made the active and inactive calls.

For the assay, the system named is IGROV1 ovarian. Kind of assay: NCI-60 one-dose screen, 48 h (100 = growth as untreated, 0 = no growth, -100 = all killed). The conditions noted are these: 10 µM.
As for `CCc1ccc(-c2ccc(-n3nc(C)c4c(N)nc(Cc5ccccc5)nc43)cc2)cc1`, the growth is 68%. Regarding `O=C(Nc1ccc(F)cc1)c1cc2ccccc2cc1O`, the growth is 68.4%. `Nc1nccc(OCCO)n1`: the growth was 107%. Turning to `O=C(CCCCNC(=O)c1nc(-c2ccccc2)n(-c2ccccc2)n1)NO`, the growth is 89.2%. Consider `COc1cc(-c2nn(-c3ccc(NC(=O)NCCNS(=O)(=O)c4ccc(F)cc4)cc3)cc2-c2ccncc2)ccc1Cl`, for which the growth is 27.3%. With `O=C(Nc1ccc2c(O)cc(S(=O)(=O)O)cc2c1)c1ccc([N+](=O)[O-])cc1` the figure was 102%. `COC(=O)C1(O)NC(=C(C#N)C#N)C(C#N)=C1C(=O)c1ccc(OC)c(OC)c1` (centres undefined): the growth is 101%. Regarding `C=CCn1c(SCC(=O)Nc2ccc(C(=O)/C=C/c3ccc(OC)cc3)cc2)nnc1-c1ccc(OC)c(OC)c1`, the growth is 94.4%. With `COc1cc(NC(=O)Nc2cnc(Nc3ccc(N4CCOCC4)cc3)nc2Oc2cccc(OC)c2)cc(OC)c1` the figure was 43.4%; with `O=C(CCl)Nc1ccc(Cc2ccc(NC(=O)CCl)cc2)cc1`, -45.9% (active); with `Cc1nn(-c2ccc(-c3ccc(OC(F)(F)F)cc3)cc2)c2nc(Cc3ccccc3)nc(N)c12`, 47.3%. Turning to `O=C(Nc1nc(-c2ccccc2)nc2c1sc(=S)n2-c1ccccc1)C(F)(F)F`, the growth was 106%. Regarding `S=c1cnc2ccccc2[nH]1`, the growth was 97.2%.

Regarding `O=C(CSc1nnc(-c2ccc(Cl)cc2)o1)Nc1ccc(C(=O)/C=C/c2ccc(Cl)cc2)cc1`, the growth is 108%.
